As a reminder, the inhibition is the change of the read-out against control, counted positive when it falls.

Hit rate of the full screen: of about 220,000 compounds, about 2,000 (0.91%) were called active. Another 2% or so got no clear call; they are omitted. No stated cut-off is given here; in the data, inconclusive means inhibition above about 80% without an active follow-up result; inactive means below that; test concentration not stated here. A selection follows. Entries with a potency or affinity are not part of this list.

Drawing on PubChem BioAssay AID1626 (SRMLSC, 2009), this text covers inhibition for 95 compounds.

The nature of this assay: M. tuberculosis H37Rv growth inhibitors, H37Rv strain (AID 1626).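 Further: bacteria incubated seven days before Alamar blue readout; 0% = bacteria only wells and 100% = bacteria with antibiotic wells.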 Conditions: hits give high values, concentration not given here.
Consider `O=C1c2ccccc2C(Nc2ccc(S(=O)(=O)N3CCOCC3)cc2)N1Cc1ccco1` (stereo not given), for which the inhibition is -2.41% (inactive).
With `CC(CC(=O)N1CCN(c2ccc(C(F)(F)F)cn2)CC1)n1ccnc1` (stereo not given), the inhibition was 1.81% (inactive).
In the case of `O=C(Cc1ccc(-n2c(=O)c3sccc3n(CC(=O)Nc3ccccc3F)c2=O)cc1)NCc1ccco1` it was -10.9% (inactive).
In the case of `COc1cc(OC)c2c(-c3ccccc3)cc(=O)oc2c1C(CC(=O)N1CCOCC1)c1ccc(N(C)C)cc1` (stereo not given) it was -7.25% (inactive); in that of `COc1cc(C(CCN2CCCC(C)C2)c2c(OC)cc(OC)c3c(-c4ccccc4)cc(=O)oc23)cc(OC)c1OC` (stereo not given), 71% (inactive).
In the case of `COc1ccc(C(CC(=O)N2CCCC(C)C2)c2c(OC)cc(OC)c3c(-c4ccccc4)cc(=O)oc23)cc1` (stereo not given) it was -5.32% (inactive); in that of `COc1cc(C(CCN2CCCC2)c2c(OC)cc(OC)c3c(-c4ccccc4)cc(=O)oc23)cc(OC)c1OC` (stereo not given), -3.05% (inactive); in that of `O=C(Cc1c(Cl)cccc1Cl)Nc1cccc(S(=O)(=O)N2CCOCC2)c1`, 9.23% (inactive).
Take `OC(COc1ccc(-c2ccccc2)cc1)CN1CCOCC1` (stereo not given): the inhibition was 8.22% (inactive).
In the case of `CCOc1ccccc1NC(=O)Cn1c(=O)oc2ccccc21` it was 6.54% (inactive); in that of `Cc1nn(-c2ccccn2)c2c1C(c1ccccc1Cl)C1=C(N2)c2ccccc2C1=O` (stereo not given), 5.6% (inactive).
In the case of `Cc1nn(-c2ccccn2)c2c1C(c1c(F)cccc1Cl)C1=C(N2)c2ccccc2C1=O` (stereo not given) it was 8.57% (inactive).
In the case of `Cc1cc(C)c(C#N)c(Oc2ccc(O)cc2)n1` it was 8.87% (inactive).
On to `CC(=O)C1C(=O)C=C(c2cccs2)CC1c1ccccc1` (stereo not given), for which the inhibition is 2.98% (inactive).
In the case of `O=C1C=C(c2cccs2)CC(c2cccs2)C1n1cnc([N+](=O)[O-])c1` (stereo not given) it was 8.22% (inactive).
Consider `Cc1ccc(S(N)(=O)=O)c(C)c1N1CCCC1=O`, for which the inhibition was -3.84% (inactive).
In the case of `COc1ccc(-c2noc(CCC(=O)NCCCN3CCN(c4ccc(F)cc4)CC3)n2)cc1` it was 8.36% (inactive); in that of `Cc1ccc(-c2noc(CCC(=O)Nc3ccc4c(c3)OCO4)n2)cc1`, 67.5% (inactive).
In the case of `COc1cc(OC)c(NC(=O)CCc2nc(-c3ccc(C)cc3)no2)cc1Cl` it was -0.67% (inactive); in that of `COc1ccc(-c2noc(CCC(=O)Nc3cc(OC)ccc3OC)n2)cc1`, 3.07% (inactive); in that of `Cc1ccc(-c2noc(CCC(=O)NCCCN3CCN(c4ccc(F)cc4)CC3)n2)cc1`, -9.54% (inactive).
In the case of `COc1ccc(-c2noc(CCC(=O)Nc3cc(Cl)c(OC)cc3OC)n2)cc1` it was 14.3% (inactive).
Turning to `COc1ccc(-c2noc(CCC(=O)Nc3cccc(C)c3)n2)cc1`, the inhibition is 78.2% (inactive).
In the case of `COc1ccc(CCC(=O)Nc2ccc3c(c2)OCCO3)cc1`, the inhibition is -2.09% (inactive).
With `CCOc1ccc(-c2nc(N)ncc2Oc2ccc(OC)cc2)c(O)c1`, the inhibition was 1.63% (inactive).
In the case of `CCOc1ccc(CN2CCN(Cc3cccc4c3OCO4)CC2CCO)cc1` (stereo not given) it was 5.32% (inactive); in that of `CC(OC(=O)c1ccc(Cl)c(S(=O)(=O)Nc2ccc(F)cc2)c1)C(=O)NC(N)=O` (stereo not given), -1.89% (inactive); in that of `CCn1c(NN=O)nc2ccccc21`, 3.63% (inactive).
In the case of `CC(=O)C1=C(C)NC(=O)NC1c1cccs1` (stereo not given) it was -8.1% (inactive).
In the case of `COc1cc(/C=C(\C#N)c2ccccn2)ccc1OCC(=O)Nc1ccc(Br)cc1` it was -1.03% (inactive); in that of `C#CC1(NC(=O)NC(C)(C)C)CCCCC1`, 2.25% (inactive); in that of `COc1ccccc1NC(=O)COC(=O)c1cnc(C)cn1`, 0.5% (inactive).
As to `CCc1cc(C(c2cccc(OC)c2)N2CCOCC2)c(NC(=O)c2ccccc2)s1` (stereo not given), the inhibition was 2.32% (inactive).
For the compound `CCOC(=O)C1(CC/C(C)=N\NC(N)=O)CC(C)(C)OC1=O` (stereo not given), the inhibition is -7.16% (inactive).
As to `Cc1nnc(C)n1/N=C/c1cccc(Oc2ccccc2)c1`, the inhibition was 5.69% (inactive).
In the case of `COC(=O)c1ccsc1NC(=O)C1=COCCO1` it was 2.57% (inactive); in that of `CNc1nc(C23CC4CC(CC(C4)C2)C3)cs1`, 2.54% (inactive); in that of `O=C(NCc1ccccc1)C(=O)Nc1nc(C23CC4CC(CC(C4)C2)C3)cs1`, 6.64% (inactive).
In the case of `CCn1c(SCC(=O)Nc2ccccc2C(=O)OC)nnc1-c1cccc(C)c1` it was -2.01% (inactive).
In the case of `O=C(Nc1nc2ccccc2n1CCN1CCCC1)C1CCCCC1` it was -3.71% (inactive); in that of `O=C(Nc1nc2ccccc2n1CCN1CCCCC1)C1CCCCC1`, 4.2% (inactive).
As to `CN(C)CCCn1c(NC(=O)C2CCCCC2)nc2ccccc21`, the inhibition is 3.22% (inactive).
In the case of `CCCCn1c(NC(=S)Nc2ccccc2)nc2ccccc21` it was 9.5% (inactive); in that of `O=C(Cc1ccccc1)Nc1cccc(N2CCCC2)c1`, 2.44% (inactive).
As for `Cc1nnc(NN)n(N)c1=O`, the inhibition was -3.11% (inactive).
In the case of `O=C(N/C(=C/C=C\c1ccccc1)C(=O)N1CCOCC1)c1ccc(Br)cc1` it was 64.4% (inactive).
In the case of `CCCCOc1ccc(C(=O)N/C(=C/C=C/c2ccccc2)C(=O)O)cc1` it was -8.39% (inactive); in that of `CCC(=O)Nc1ccc(NC(=S)NC(=O)c2cc3ccccc3o2)cc1`, 15.4% (inactive); in that of `Cc1ccc(S(=O)(=O)NCC(=O)N(CC(=O)NCC2CCCO2)Cc2ccco2)cc1` (stereo not given), 11.1% (inactive).
In the case of `O=C(O)c1ccccc1C(=O)c1ccc(N2CCOCC2)c([N+](=O)[O-])c1` it was 3.64% (inactive).
`O=[N+]([O-])c1cc(Cl)ccc1N1CCOCC1`: the inhibition was -3.75% (inactive).
In the case of `COc1ccc(C(=O)c2ccc(N3CCOCC3)c([N+](=O)[O-])c2)cc1` it was -2.74% (inactive); in that of `Cc1ccc(OC(=O)c2ccc(N3CCOCC3)c([N+](=O)[O-])c2)cc1`, 54.1% (inactive).
In the case of `O=C(OCC(=O)N1CCOCC1)c1ccc(N2CCOCC2)c([N+](=O)[O-])c1` it was -0.57% (inactive); in that of `O=C(Nc1ccccc1N1CCOCC1)c1ccc(N2CCOCC2)c([N+](=O)[O-])c1`, 6.98% (inactive).
For the compound `Cc1sc(NC(=O)CSc2nnc(-c3ccccc3)o2)c(C#N)c1C`, the inhibition was -2.26% (inactive).
In the case of `CCOc1ccc(NC(=O)CC2SC(N)=NC2=O)c([N+](=O)[O-])c1` (stereo not given) it was 2.3% (inactive); in that of `COC(=O)c1ccc(NC(=O)CN2C(=O)C3C4C=CC(C4)C3C2=O)cc1` (stereo not given), 1.35% (inactive); in that of `Cc1ccc(NC(=O)CCC(=O)c2cccs2)cc1`, 1.21% (inactive).
In the case of `COc1ccc(C(=O)CCNc2cccc(Cl)c2)cc1` it was 10.7% (inactive).
In the case of `Cc1ccc(NC(=O)COC(=O)CCC(=O)c2cccs2)cc1` it was -6.9% (inactive); in that of `COc1ccc(C(=O)CNc2ccccc2CO)cc1`, -0.7% (inactive).
Consider `COc1ccc(C(=O)CNc2ccccc2C#N)cc1`, for which the inhibition was 3.5% (inactive).
In the case of `CCCOc1ccc(C(=O)CCNc2ccc(C)c(Cl)c2)cc1` it was 69.1% (inactive); in that of `O=C(CCNc1cc(Cl)cc(Cl)c1)c1cccs1`, 74.2% (inactive).
As for `Cc1ccc(NCCC(=O)c2cccs2)cc1C`, the inhibition is 74.8% (inactive).
In the case of `CCOc1ccc(-c2nn(-c3ccccc3)cc2/C=C2\SC(=S)N(Cc3ccco3)C2=O)cc1` it was -2.18% (inactive).
Turning to `COc1ccccc1C1=NC(c2ccc(C)cc2)N=C1C` (stereo not given), the inhibition was 7.88% (inactive).
In the case of `COc1ccc(N2C(=O)C3NN=C(C(=O)OCc4ccccc4)C3C2=O)cc1` (stereo not given) it was 1.18% (inactive).
Turning to `Cc1cccc(NC(=S)N(CCN(C)C)Cc2cc3cccc(C)c3[nH]c2=O)c1`, the inhibition is 12.2% (inactive).
Consider `CSC1=NC(C)(C)C=C(/C=C/c2ccc(Cl)cc2)N1`, for which the inhibition is -4.38% (inactive).
In the case of `Cc1c(C(=O)N2CCN(C)CC2)oc2ccc(S(=O)(=O)N3CCOCC3)cc12` it was -4.68% (inactive); in that of `Cc1cc(C(=O)NC(C)c2ccncc2)no1` (stereo not given), -9.57% (inactive).
In the case of `CCn1c2c(c(C)cc1=O)C(=O)CC(C)(C)C2` it was -1.17% (inactive); in that of `CC(=O)c1ccc(N2Cc3ccccc3C3(CCOCC3)C2=N)cc1`, -1.43% (inactive); in that of `COc1ccccc1CC(=O)NC1CCCc2ccccc21` (stereo not given), 1.93% (inactive).
Consider `Cc1cc(Nc2ccc3c(c2)OCCO3)n2nc(C)nc2n1`, for which the inhibition was 1.27% (inactive).
In the case of `CCOC(=O)C1=Nc2ccccc2/C1=C\c1c(O)n(C)c(=O)n(C)c1=O` it was -4.93% (inactive); in that of `CCOC(=O)C(=O)Nc1ccccc1C(=O)OCC`, -3.74% (inactive).
For the compound `CC(=O)Nc1cc(C(F)(F)F)ccc1OCC1CCCO1` (stereo not given), the inhibition is 4.74% (inactive).
In the case of `Cc1ccc(-c2cc(C(F)(F)F)n3ncc(C(=O)N4CCCCC4c4cccnc4)c3n2)cc1` (stereo not given) it was 9.06% (inactive).
With `COc1cccc(-c2cc(C(F)(F)F)n3nc(C(=O)N4CCCCC4c4cccnc4)cc3n2)c1` (stereo not given), the inhibition was -1.53% (inactive).
In the case of `CCN1CCN(C(=S)Nc2ccsc2C(=O)OC)CC1` it was 2.48% (inactive); in that of `COc1ccc(CCNC(=O)COC(=O)COc2ccc(C#N)cc2)cc1`, 3.53% (inactive); in that of `O=C(Nc1nnc(Cc2ccc(Cl)cc2)s1)c1cccs1`, -8% (inactive).
`Cc1ccc(Cc2cnc(NC(=O)c3ccco3)s2)cc1`: the inhibition is -0.28% (inactive).
In the case of `O=C(Nc1nnc(CCc2ccccc2)s1)c1cccs1`, the inhibition is -0.19% (inactive).
In the case of `O=C(Nc1nnc(Cc2ccccc2)s1)c1cccs1` it was -2.7% (inactive); in that of `CCOC(=O)c1oc2cccc(O)c2c1CN1CCOCC1`, 1.91% (inactive).
In the case of `CC(=N/O)/C(=N\O)c1ccc(C)o1` it was 5.71% (inactive); in that of `O=C1CC(N2CCN(Cc3ccc4c(c3)OCO4)CC2)C(=O)N1c1cccc2ccccc12` (stereo not given), -7.76% (inactive).
In the case of `CCOC(=O)c1c(NC(=O)COC(=O)c2cc(OC)c(OC)cc2[N+](=O)[O-])sc(C)c1C` it was 0.78% (inactive); in that of `O=C(Nc1cccc(Cl)c1)N1CCCC1`, -2.82% (inactive); in that of `O=C(Nc1ccc(Cl)cc1)N1CCCC1`, 1.26% (inactive).
Take `N#Cc1c(-c2ccc(Cl)cc2Cl)nc2n(c1=O)CCS2`: the inhibition was -1.19% (inactive).
